± gives the standard deviation of the averaged measurements. In all, about 25,000 sequences were measured (“ln(normalized median fluorescence intensity)”: median about 8.9, highest 2% from about 10 on). Many of the other results were omitted from the sample, so the highest values are more common in it than they were.
tested on: PfAP2-LT AP2 domain (GST-tagged); assay: gcPBM binding intensity (ln(normalized median fluorescence intensity)); higher = stronger DNA binding
Method in brief: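 Probes on an Agilent 4 × 180k array were primer-extended, double-stranded and 36 bp long, taken from intergenic genomic regions, with negative controls added. GST-tagged P. falciparum DNA-binding domains from E. coli, about 25 μg on average, were applied to the array for 1 h in 1× PBS containing 1% milk, 0.2 mg/ml BSA, 0.5% salmon testes DNA and 0.03% Triton X-100. Binding intensity, obtained after Alexa488 anti-GST antibody detection and a 488 nm scan, is the highest Masliner-normalised natural-log median intensity across replicate spots of either probe orientation.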

Sequence	gcPBM binding intensity (ln)
CAAATGTAGAAAATGTGTACATAAAAAAAAAAAAAA [XGTACX_site8276]	8.87 ± 0.47
TAATAAATGACAAATTAACACACATATATTATATAT [CACACA_site9294]	8.98 ± 0.36
AAAAAAAAAAAACACACACACACACCCATATATAAA [CACACA_site1170]	9.995 ± 0.064
ATTTTTTTTTTTACAGTGGAACCATATTTGCTCATT [CACACA_negctrl_site940]	8.82 ± 0.51
CTTATATGAAGCCTCTTTATTCATAAATAAGAATAA [TGCATGCA_negctrl_site120]	8.21 ± 0.38
CCTTTCACATATAATACATGCATTATTATATATGAA [TGCATGCA_site287]	8.7 ± 0.23
ATAAGAAGAAGAAAAACACACATATGTAAATATATA [CACACA_site3138]	9.09 ± 0.54
AAAAAAAAAAAAAAAACACACATACATACATACATA [CACACA_site6125]	9.26 ± 0.41
ATAAAATTATATACTCGTACACAAAAAAAAAAAATA [XGTACX_site6035]	8.77 ± 0.47
AGGATATGCAGACACACACACATATATATATATATA [CACACA_site2201]	10.3 ± 0.23
ATAATTAACAAATACACACACACACCCCCACAAAAA [CACACA_site518]	10.5 ± 0.26
ATCAAATAATAGCAAACACACAAAAAATAAAAAAAA [CACACA_site4146]	9.04 ± 0.47
TTTGAACATTTTGCAAGTACAAAAAAATAATATATC [XGTACX_site8079]	8.65 ± 0.42
TGTACCTACAAAATATGATATATTTTTATAAATTGT [XGTACX_negctrl_site498]	8.51 ± 0.47
TATTTATTAAAACACACACACACACCCACAAAATAA [CACACA_site241]	10.04 ± 0.099
TACATATATATATACACACATACATATATATACGCA [CACACA_site792]	9.11 ± 0.28
ATATTATAGTTATGAACATGCAAACATTACGAAATA [TGCATGCA_site54]	8.76 ± 0.5
TGAGGTAACTAAATATGTACGTAACGAAGATACATA [XGTACX_site8231]	8.96 ± 0.5
TATCAAAAAAAAAGTAGTACGATAATAGTTTCCCAA [XGTACX_site1812]	8.73 ± 0.4
CTGTTTAAAATATAAACACACATTGTTTGCTTTAGA [CACACA_site1301]	8.71 ± 0.4
TAAACATACCTATACACACACACACGCACACGCACA [CACACA_site6372]	10.22 ± 0.042
